# Assay results published in the supplement of paper PMC3334620.
# Whole data set: some 33,000 sequences, median “E-score (-0.5 to 0.5)” near -0.054, cut for the highest 2% near 0.39. The sample holds the highest values, similar sequences and a random draw of the others, so the mix is not that of the screen.
# Target: Ylr278c (UniProt Q05854)
# Experiment: PBM E-score (8-mer binding enrichment) (E-score (-0.5 to 0.5)); higher = stronger / more preferred TF binding
# Details: protein concentration: 200 nM; construct: GST-DNA-binding domain
# Protocol: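 Universal 'all 10-mer' protein binding microarrays (Agilent AMADID 015681) probed with GST-tagged S. cerevisiae TFs (full-length or DBD) made by in vitro transcription/translation (PURExpress), about 100-200 nM. Bound TF was detected with fluorescent anti-GST. Each ungapped 8-mer (which stands for itself and its reverse complement) is scored by the PBM enrichment score (E-score), a modified Wilcoxon-Mann-Whitney statistic from -0.5 to +0.5, computed with the Universal PBM Analysis Suite. Scale: above 0.35 generally sequence-specific binding.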
# UniProt Q05854, sequence (Q05854 whole entry): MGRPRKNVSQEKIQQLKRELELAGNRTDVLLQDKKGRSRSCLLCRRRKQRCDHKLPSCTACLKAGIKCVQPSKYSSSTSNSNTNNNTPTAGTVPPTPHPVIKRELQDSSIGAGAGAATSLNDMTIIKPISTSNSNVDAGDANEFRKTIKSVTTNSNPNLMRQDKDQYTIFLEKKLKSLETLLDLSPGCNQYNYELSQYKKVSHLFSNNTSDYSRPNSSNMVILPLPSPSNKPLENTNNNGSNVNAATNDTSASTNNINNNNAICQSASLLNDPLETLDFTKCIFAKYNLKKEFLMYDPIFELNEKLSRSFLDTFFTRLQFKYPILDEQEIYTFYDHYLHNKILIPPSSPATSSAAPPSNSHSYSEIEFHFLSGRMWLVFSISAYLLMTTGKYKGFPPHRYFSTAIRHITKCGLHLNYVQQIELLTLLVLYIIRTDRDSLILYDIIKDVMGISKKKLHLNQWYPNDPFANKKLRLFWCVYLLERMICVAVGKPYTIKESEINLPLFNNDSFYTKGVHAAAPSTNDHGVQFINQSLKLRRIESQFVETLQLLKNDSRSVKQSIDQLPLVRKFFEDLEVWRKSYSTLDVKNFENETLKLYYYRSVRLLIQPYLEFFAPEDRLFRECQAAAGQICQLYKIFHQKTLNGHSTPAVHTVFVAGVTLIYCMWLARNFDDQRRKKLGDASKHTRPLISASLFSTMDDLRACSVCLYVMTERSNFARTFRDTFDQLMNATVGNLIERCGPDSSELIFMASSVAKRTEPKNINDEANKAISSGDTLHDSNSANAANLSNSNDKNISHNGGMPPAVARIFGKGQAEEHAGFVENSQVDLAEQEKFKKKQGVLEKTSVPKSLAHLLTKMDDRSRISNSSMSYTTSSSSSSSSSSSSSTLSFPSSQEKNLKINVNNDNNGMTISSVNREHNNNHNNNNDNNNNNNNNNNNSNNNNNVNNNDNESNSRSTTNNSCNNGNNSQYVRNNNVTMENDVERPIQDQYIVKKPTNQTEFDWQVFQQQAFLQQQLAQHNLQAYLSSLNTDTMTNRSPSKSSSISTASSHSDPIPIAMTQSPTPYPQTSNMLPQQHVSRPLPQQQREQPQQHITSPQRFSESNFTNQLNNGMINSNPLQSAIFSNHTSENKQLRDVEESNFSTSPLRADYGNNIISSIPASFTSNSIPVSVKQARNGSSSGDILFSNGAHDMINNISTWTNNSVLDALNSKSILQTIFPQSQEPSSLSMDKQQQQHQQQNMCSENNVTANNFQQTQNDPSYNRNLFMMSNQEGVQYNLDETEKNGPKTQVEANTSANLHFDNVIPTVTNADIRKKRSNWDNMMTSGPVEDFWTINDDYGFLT
row,Sequence,PBM E-score
1,ATTCTAGA,-0.171
2,CATCGGGC,0.211
3,ATTGAACC,-0.0437
4,GTTCCGAA,0.373
5,CTCTTCTC,-0.106
6,ACACGGAA,0.288
7,CGTCCGAA,0.352
8,ACTTCAAC,-0.0372
9,TCTCCGCA,0.407
10,ATTTCGGG,0.235
11,CGGAGCAG,0.417
12,CGCCCGGC,0.292
13,AGGAGTTC,0.109
14,GTGTCGTA,-0.209
15,CACTGGCC,-0.0953
16,AGACACCT,-0.185
17,GGGACTAA,-0.0466
18,CGGAGACA,0.39
19,ACTCCCAA,0.0108
20,CTCAGAAA,-0.257
21,ACGATGGC,-0.144
22,GACGGCGC,0.169

row,Sequence,PBM E-score
1,CTTCCGAA,0.371
2,AGGAGACG,-0.12
3,AAACCCCC,-0.0651
4,CGGAGTGC,0.438
5,GAAGTTAC,0.0322
6,ACTCCGCA,0.452
7,TCCGGCCA,0.409
8,AGGCTTAA,-0.00203
9,GACCCGGA,0.391
10,AGAAAGAT,-0.103
11,CCCAATAA,-0.0977
12,CCGGATTA,0.455
13,ATCAGAGA,-0.213
14,CACGCTCC,0.129
15,CGCGCAAG,0.0504
16,TCCTCCGA,0.43
17,CGATTCCG,0.396
18,CCTAGCAG,-0.268
19,CGGGAGGA,0.25
20,AGGAGTCA,-0.121
21,CACTCCTC,0.0388
22,CAGAATGG,-0.0518

row,Sequence,PBM E-score
1,AGGATTCC,-0.00339
2,GACCTAAC,0.0677
3,CAACACCG,0.212
4,ATTCCCCC,0.162
5,AGTTCGGG,0.281
6,AATATCGA,-0.0141
7,GGTTCGCA,0.0401
8,ATCGGAAC,0.406
9,TGGACTAA,-0.188
10,GCGATATA,0.00114
11,CGGAATAC,0.423
12,CTTCGGAA,0.419
13,ATCCCGGC,0.391
14,GTGGGTGA,0.0373
15,ATCGCCGC,0.295
16,ATACTTGA,-0.345
17,GTCTCCTA,-0.166
18,GCCGACGA,0.248
19,AAGTCGAG,-0.374
20,AGCCGGCC,0.324
21,CACCCCAA,-0.0388
22,CGCCGTAA,0.28

row,Sequence,PBM E-score
1,CACGGAAA,0.328
2,AACCGATA,0.0662
3,TAAGGACA,-0.156
4,GTAAATGA,0.024
5,AGAGATAG,-0.0754
6,ATACCGGA,0.405
7,CGACGGAG,0.421
8,GAGCGGAC,0.321
9,CACCGGCA,0.328
10,AGCGCAGG,0.169
11,AGGATTTA,0.00139
12,AGCATTGC,-0.106
13,CGGAATTC,0.464
14,AACTCCAT,0.214
15,AGATCCGC,0.37
16,CCTTCGGC,0.112
17,ACTACAAA,-0.0603
18,ATGCCGCC,0.325
19,CCCACCAG,-0.212
20,ATGGGTTG,-0.114
21,CAAACTCC,0.434
